The results in this text go back to PubChem BioAssay (NCATS).

SMILES strings stand for the structures. Records with an inconclusive call do not appear. The source made the active and inactive calls. Calls follow the shape of the dose curve; as a rule, active = well fitted curve in the direction sought with a large enough effect; inconclusive = small, poorly fitted or top-dose-only effect, or another doubt; inactive = no such curve, though single readings can be large; an effect the other way counts as inactive or inconclusive.

The test system of assay [1] is Zika virus NS2B-NS3 protease (linked construct). The assay can be described thus: Primary screen NINDS Rhodamine qHTS for Zika virus inhibitors (AID 1347160). Also: nearly all actives have a fitted effect of over 55% in size. Also: potency is read from the fitted curve at half-maximal effect. Put shortly: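 Purified NS2B-NS3 protease with the NS2B hydrophilic domain joined by a flexible linker (25 nM) in 10 mM Tris-HCl pH 8.0, 0.01% Tween 20, preincubated 15 min at RT with compound; Rhodamine110 peptide substrate 1.5 µM; fluorescence change over 15 min; 4-parameter Hill fit.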

Assay [2] concerns the target Calcium and integrin-binding protein 1 (Homo sapiens) (UniProt Q99828). Nature of the assay: Primary qHTS for Identification of Calcium Integrin Binding Protein 1 (CIB1) Competitor (AID 1508620).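 Also: GST tagged CIB1 binding a fluorescein labelled alphaIIb integrin peptide tracer; top concentration of the series differs between compounds.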 Put shortly:
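Fluorescence polarization competition: CIB1-GST (1 uM final) preincubated with compound 15 min at room temperature, then FITC-labeled alphaIIb peptide (100 nM final) added for another 15 min. Polarization read at Ex 480/Em 540.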
On the technique in general: Quantitative high-throughput screening tests each substance at several concentrations.

Assay [3] in a line: Primary qHTS for inhibitors of nuclear receptor binding SET domain protein 2 (NSD2) in an isogenic RCH-ACV NSD2 p.E1099K mutant (9B) (AID 1645876). Also: potency is read from the fitted curve at half-maximal effect; nearly all actives have a fitted effect of over 70% in size.
For assay [4], the target named is Glutathione peroxidase 1 (Homo sapiens) (UniProt P07203). The assay can be described thus: Primary qHTS Assay for Inhibitors of Recombinant Selenoprotein Glutathione Peroxidase 1 (GPX1) (AID 1845191). Also: nearly all actives have a fitted effect of over 65% in size. Also: potency is read from the fitted curve at half-maximal effect. In outline: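 Recombinant GPX1 (10 nM final) was preincubated with compound for 30 min at room temperature, then reacted with 1 mM GSH, 0.5 mM CHP, 0.5 mM NADPH and 100 nM glutathione reductase; NADPH fluorescence (340/450 nm) was read at 0 and 15 min.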

Assay [5] has as its target Luciferin 4-monooxygenase (Photinus pyralis) (UniProt P08659). The assay can be described thus: Primary firefly luciferase (FLuc) qHTS assay for identification of artifact compounds. (AID 1845220). Also: nearly all actives have a fitted effect of over 60% in size. Put shortly: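 qHTS, 15 min compound preincubation with substrate (10 uM luciferin, 10 uM ATP) at RT, then 10 nM FLuc; 5 min; luminescence; % inhibition vs no-enzyme/DMSO controls, 4-parameter Hill fit.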

Assay [6] is described as follows: Primary fluorescence-based thiol-reactive (MSTI) qHTS assay for identification of artifact compounds. (AID 1845221).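 Also: thiol-reactive compounds lower the probe fluorescence signal; nearly all actives have a fitted effect of over 65% in size.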 Put shortly: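 qHTS titration of compound; 4 uM MSTI, PBS pH 7.4, 2% DMSO; 1 h RT, dark; fluorescence 525/598 nm; normalized to Acetyl-MSTI and MSTI; 4-parameter Hill fit.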
Assay [7] has as its system Nanoluciferase (engineered Oplophorus gracilirostris luciferase). The assay can be described thus: Primary Nanoluciferase (NLuc) qHTS assay for identification of artifact compounds. (AID 1845222). Put shortly:
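Luminescence read-out of secreted NLuc in S16 cell conditioned medium (1:55); compounds tested with 15 min RT preincubation, then Nano-Glo substrate 1:100, 5 min. % inhibition vs no-enzyme and DMSO controls, 4-parameter Hill fit.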

Assay [8] in a line: Primary redox qHTS assay for identification of artifact compounds. (AID 1845223). Put shortly: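 Amplex Red (25 uM) and HRP (250 mU/mL) in HBSS, with compounds for 15 min, then 250 uM DTT for 30 min, room temperature, dark. Fluorescence 525/598 nm read; normalized to DMSO and 10 uM DA3003; Hill fit.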
The test system of the next assay is C33A. Nature of the assay: Primary qHTS to identify gynecologic anti-cancer compounds using libraries of approved drugs and bioactive compounds (AID 1345084). Also: nearly all actives have a fitted effect of over 55% in size. Also: potency is read from the fitted curve at half-maximal effect. The settings on record: Gynecologic cancer cell panel viability, ATPlite luminescence, 48 h; series mostly up to 57.5 µM. Put shortly:
(§1)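 Cells, 1,000 per well, were allowed to settle for 16 h at 37 C before compound addition. Five concentrations were tested for 48 h, and viability was read by ATPlite luminescence after 15 min at room temperature.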

The subject of a further assay is CAOV3. Described as above. The settings on record: Gynecologic cancer cell panel viability, ATPlite luminescence, 48 h; series mostly up to 57.5 µM. In outline: as §1
Background: In ATP-based viability assays light output follows the ATP content of the culture.

In the next assay the test system is CASKI. The assay is described as above. Particulars: Gynecologic cancer cell panel viability, ATPlite luminescence, 48 h; series mostly up to 57.5 µM. In outline: as §1
A further assay concerns Es-2. Described as above. Particulars: Gynecologic cancer cell panel viability, ATPlite luminescence, 48 h; series mostly up to 57.5 µM. Put shortly: as §1
Another assay relates to HeLa. The description is as above. Particulars: Gynecologic cancer cell panel viability, ATPlite luminescence, 48 h; series mostly up to 57.5 µM. In outline:
as §1

In a further assay the test system is Hek293T. The assay is described as above. Particulars: Gynecologic cancer cell panel viability, ATPlite luminescence, 48 h, control line for the selectivity index; series mostly up to 57.5 µM. In outline:
as §1

The test system of the next assay is JEG-3. The assay is described as above. Particulars: Gynecologic cancer cell panel viability, ATPlite luminescence, 48 h; series mostly up to 57.5 µM. In outline: as §1
For a further assay, the system named is OV90. The description is as above. Particulars: Gynecologic cancer cell panel viability, ATPlite luminescence, 48 h; series mostly up to 57.5 µM. Put shortly:
as §1

The nature of assay [9]: Primary qHTS for inhibitors of nuclear receptor binding SET domain protein 2 (NSD2) in an RCH-ACV wild type WT cells (2C) (AID 1645877). Also: potency is read from the fitted curve at half-maximal effect; nearly all actives have a fitted effect of over 70% in size.
Assay [10] concerns the target Phospholipid hydroperoxide glutathione peroxidase GPX4 (Homo sapiens) (UniProt P36969). Nature of the assay: Primary qHTS Assay for Inhibitors of Recombinant Selenoprotein Glutathione Peroxidase 4 (GPX4) (AID 1845192). Also: nearly all actives have a fitted effect of over 65% in size. Also: potency is read from the fitted curve at half-maximal effect. Particulars: outcome: dose series up to 50 µM unless noted. In outline:
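GR-coupled readout: 100 nM GR, 1 mM GSH, 0.5 mM NADPH; NADPH fluorescence (ex 340/em 450 nm) read at t=0 and after 15 min RT. GPX4 200 nM, preincubated 30 min with compound; substrate 0.5 mM CHP.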

The test system of the next assay is Tov-21-G. The assay can be described thus: Primary qHTS to identify gynecologic anti-cancer compounds using libraries of approved drugs and bioactive compounds (AID 1345084). Also: nearly all actives have a fitted effect of over 55% in size. Also: potency is read from the fitted curve at half-maximal effect. Particulars: Gynecologic cancer cell panel viability, ATPlite luminescence, 48 h; series mostly up to 57.5 µM. In outline:
as §1

The test system of the next assay is Tov112D. The assay is described as above. The settings on record: Gynecologic cancer cell panel viability, ATPlite luminescence, 48 h; series mostly up to 57.5 µM. In outline:
as §1

Chain of Phospholipid hydroperoxide glutathione peroxidase GPX4 (Homo sapiens) (P36969 whole entry, looked up): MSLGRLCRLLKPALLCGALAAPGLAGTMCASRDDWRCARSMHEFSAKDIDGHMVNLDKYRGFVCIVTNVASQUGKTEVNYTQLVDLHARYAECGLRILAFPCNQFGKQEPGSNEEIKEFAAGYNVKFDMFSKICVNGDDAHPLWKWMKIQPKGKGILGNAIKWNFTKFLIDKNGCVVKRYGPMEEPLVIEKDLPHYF
Chain of Glutathione peroxidase 1 (Homo sapiens) (P07203 whole entry, looked up): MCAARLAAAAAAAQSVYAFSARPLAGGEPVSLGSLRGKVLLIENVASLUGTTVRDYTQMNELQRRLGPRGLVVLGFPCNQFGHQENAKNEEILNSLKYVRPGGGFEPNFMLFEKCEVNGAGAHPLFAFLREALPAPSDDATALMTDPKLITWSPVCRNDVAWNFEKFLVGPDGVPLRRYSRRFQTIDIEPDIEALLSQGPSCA
Chain of Calcium and integrin-binding protein 1 (Homo sapiens) (Q99828 whole entry, looked up): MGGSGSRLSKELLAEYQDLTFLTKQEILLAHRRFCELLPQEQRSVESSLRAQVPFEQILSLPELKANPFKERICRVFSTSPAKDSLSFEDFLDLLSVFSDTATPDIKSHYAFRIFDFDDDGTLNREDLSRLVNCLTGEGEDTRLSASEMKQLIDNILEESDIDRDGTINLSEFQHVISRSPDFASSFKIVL

Turning to `COc1cc(-c2cc(-c3cccc(O)c3)cnc2N)cc(OC)c1OC`, the Potency entry in assay [1], in [4], in assay [5], in [6], in assay [7] and in [8] was “inactive” each time. In addition, the Potency entry with C33A, in the assay on CAOV3, with CASKI, in the assay on Es-2, in the assay on HeLa and in the assay on Hek293T was “inactive” throughout. Also, the Potency entry in the assay with JEG-3 and in the assay with OV90 was “inactive” each time. The outcome in assay [2] was inactive. Further, the Potency in assay [3] was 10.3 µM (active).

`COc1ccc2c(c1)CN(C(=O)CCN1CCC(Cc3ccccc3)CC1)CCS2`: the Potency result in assay [1], in [4], in [10], in assay [5], in [6] and in assay [7] was “inactive” in each case. The Potency entry in the assay with C33A, with CASKI, with Es-2, in the assay on HeLa, in the assay on Hek293T and with JEG-3 was “inactive” throughout. Besides, the Potency result in the assay with Tov-21-G and in the assay on Tov112D was “inactive” in each case. Moreover, the result in assay [2] was inactive. The Potency in assay [3] is 11.2 µM (active); in assay [9] it was 10 µM (active); in the assay on OV90, 6.31 µM (active).

Turning to `CC1=CC(=O)[C@@]2(C(C)C)C[C@@H]12`, the Potency in assay [1] was 3.16 µM (active). Besides, in assay [2], the result was inactive. The Potency result (in [4]; in assay [10]; in assay [5]; in assay [8]; with C33A; in the assay on CAOV3) was “inactive” each time. In addition, the Potency entry in the assay with CASKI, in the assay with Es-2, with OV90, in the assay on Tov-21-G and in the assay on Tov112D was “inactive” each time.

Take `CNc1cc(OC)c(C(=O)N[C@@H]2CCN(Cc3ccccc3)[C@@H]2C)cc1Cl`: the Potency result in assay [1], in assay [10], in assay [5], in [6], in assay [7] and in assay [8] was “inactive” in each case. Also, the Potency entry in the assay on C33A, in the assay on CAOV3, in the assay on CASKI, in the assay with Es-2, with HeLa and in the assay on Hek293T was “inactive” throughout. The Potency result in the assay with JEG-3, in the assay on Tov-21-G and in the assay with Tov112D was “inactive” in each case. Also, in [2], the outcome was inactive. Moreover, the Potency in assay [3] was 20.5 µM (active).

For `C=C1C(=O)O[C@@H]2C[C@@]3(C)CCC[C@H](C)C3=C[C@H]12`, the Potency entry in [1], in assay [4], in [10], in assay [5], in [6] and in assay [7] was “inactive” in each case. Besides, the Potency entry (in [8]; in the assay on C33A; in the assay on CAOV3; in the assay with CASKI; in the assay with HeLa; in the assay on Hek293T) was “inactive” each time. Also, the Potency entry with JEG-3, with OV90 and in the assay with Tov112D was “inactive” each time. For the same compound, the Potency in assay [3] was 14.5 µM (active); in [9], 12.9 µM (active).

As for `Cn1cnc(-c2nccc3c(=O)[nH]c(OCCCC(F)(F)F)nc23)c1`, the Potency entry (in assay [1]; in assay [5]; in [6]; in assay [7]; in assay [8]; in the assay on C33A) was “inactive” each time. Also, the Potency result with CAOV3, in the assay on CASKI, in the assay with HeLa and with Tov112D was “inactive” each time. The Potency was 2.9 µM (active) in [3], 2.58 µM (active) in assay [9], 8.06 µM (active) in assay [4] and 22.7 µM (active) in assay [10].
